The list is not random: actives were taken first. Their share in the collection is about 6.9%.
Cy5 interf NS3h – Cy5 fluorescence interference, HCV helicase counter-screen; Cy5-dT15 DNA with NS3h; actives lie on both sides; signal over control mean, under 1 quenches; fluorescence interference ratio at 100 µM; hit rate 6% among 16,000; AID 720488;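 active = compound fluorescence over control fluorescence at most 0.8, a quencher, or at least a set upper limit, an enhancer; inactive = ratio between 0.8 and the set upper limit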
HCV NS3h FP – blocks HCV NS3 helicase binding to DNA | NS3h Cy5-dT15 DNA binding, fluorescence polarization | inhibition, % at 100 µM | hit rate 1.6% among 16,000;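 active = inhibition above the average over every tested compound plus 3 SD, cut at about 40% in these data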
Active calls of the source: *.

SMILES | Cy5 interf NS3h | HCV NS3h FP
CS(=O)(=O)N(CC(=O)N1CCOCC1)c1cccc(C(F)(F)F)c1 | 1 | 10
Cc1onc(-c2ccccc2Cl)c1C(=O)NCCNc1c(Cl)cccc1[N+](=O)[O-] | 0.97 | 13
COc1ccc(NC(=O)C2CC2(c2ccc(C)cc2)c2ccc(C)cc2)cc1 (stereo not given) | 1.1 | 3
O=C1NC(=S)N/C1=C/c1ccc(O)c(Cl)c1 | 0.98 | -4
O=C(/C=C/c1ccccc1)NC(=S)Nc1nc(-c2ccccc2)cs1 | 1.1 | -5
COc1ccc(Cl)cc1C(=O)N(Cc1ccccc1)C(C)C | 0.97 | 10
CC1CCCN(CN2C(=O)C(=O)c3cc(Br)ccc32)C1 (stereo not given) | 1 | -11
C=C(C)c1cccc(C(C)(C)NC(=O)N2CCN(C/C=C/c3ccccc3)CC2)c1 | 0.65* | 10
[O-][n+]1cc(O)c(Br)c2ccccc21 | 0.7* | 11
C=CCOc1c(Cl)cc(/C=C2\C(=O)NC(=O)N(c3ccc(Cl)cc3)C2=O)cc1OC | 0.9 | 8
CCOc1ccc(Nc2nc(-c3sc(NC(=O)c4ccccc4)nc3C)cs2)cc1 | 0.95 | 6
COc1ccc(Cl)cc1/C=C1\C(=O)NC(=O)N(c2ccc(Cl)cc2)C1=O | 0.95 | 23
O=C1NC(=S)NC(=O)C1=Cc1ccc(Oc2ccc([N+](=O)[O-])cn2)cc1 | 1.1 | 4
O=Cc1ccc(/C=C2/SC(=S)N(Cc3ccccc3)C2=O)cc1 | 0.72* | 10
O=S(=O)(Nc1ccc2oc(-c3ccc(I)cc3)nc2c1)c1ccccc1 | 0.98 | 5
O=C1NC(=O)N(c2ccccc2F)C(=O)/C1=C/c1ccc(O)c(Cl)c1 | 0.98 | 30
Cc1ccc(NC(=S)NC(=O)C(=O)Nc2ccccc2)cc1 | 0.72* | 10
O=C1NN(c2ccccc2)C(=O)/C1=C/c1cccc2ccccc12 | 1 | 19
CCCCNC(=O)/C(=C/c1ccc(-c2cccc([N+](=O)[O-])c2)o1)NC(=O)c1ccc(OC)cc1 | 0.99 | 12
Cc1ccccc1NC(=O)C(=O)NCCc1ccccc1 | 1.1 | 1
CCOC(=O)C1=C(C)NC(C)=C(C(=O)OC)C1c1cc(Cl)cc(Cl)c1OC (stereo not given) | 0.79* | 0
O=C1NC(=O)N(c2ccc(Cl)cc2)C(=O)/C1=C\c1ccc(-c2ccccc2[N+](=O)[O-])o1 | 1 | 1
COc1ccc(S(=O)(=O)N(CC(=O)Nc2cccc3ccccc23)c2ccc(C)cc2)cc1OC | 0.68* | 28
CCCCOc1ccc(C(=O)Nc2ccccc2OC(C)C)cc1 | 1 | 12
COc1cc([N+](=O)[O-])ccc1-c1ccc(/C=C2\C(=O)NC(=S)N(c3ccc(C)cc3)C2=O)o1 | 1.1 | 23
SMILES | Cy5 interf NS3h | HCV NS3h FP
O=C(CCC(NC(=O)c1ccccc1)C(=O)NCCCO)OCc1ccccc1 (stereo not given) | 0.92 | 4
CCc1cc(C)cc(OCCn2cc(C=C3C(=O)NC(=S)NC3=O)c3ccccc32)c1 | 1 | -11
CCCOc1cccc(C(=O)Nc2cc(NC(=O)c3cccc(OCCC)c3)cc(C(=O)O)c2)c1 | 0.92 | 10
COC(=O)c1c(C)oc2ccc(OCc3c(F)cccc3Cl)cc12 | 0.91 | 10
CCc1cc2c(=O)c(-c3nc4ccccc4s3)c(C)oc2cc1OS(C)(=O)=O | 1.2* | 7
COc1ccc(NC(=O)CSc2nc3ccccc3s2)c(OC)c1 | 0.63* | 4
O=C(CN1C(=O)/C(=C/c2cccc(Br)c2)SC1=S)Nc1cccc(C(=O)O)c1 | 0.76* | 39
Cc1cccc(OCC(=O)O/N=C(/N)c2ccc([N+](=O)[O-])cc2)c1 | 1 | 11
O=C1CN(C(=O)c2cc([N+](=O)[O-])c(N3CCCCC3)c([N+](=O)[O-])c2N2CCCCC2)c2ccccc2N1 | 0.99 | 6
COc1cccc(/C=C2/C=C(c3ccc(Br)cc3)OC2=O)c1OC(C)=O | 1 | 15
Ic1cccc(/C=N\n2cnnc2)c1 | 1 | 0
Cc1cccc(N2C(=O)NC(=O)/C(=C/c3cc(Cl)c(O)c(Cl)c3)C2=O)c1 | 1 | 16
C/C(=N/OCc1nc2c3c4c(sc3ncn2n1)C(C)(C)NC(C)(C)C4)c1ccc(Br)cc1 | 1.1 | 0
O=C1c2cccc3cccc(c23)C(=O)N1/N=C\c1ccc(O)cc1 | 1 | 7
Cc1cc(C)c(NC(=O)C(C)N2C(=O)c3ccccc3C2=O)c(C)c1 (stereo not given) | 1 | 5
COC(=O)c1ccccc1-c1ccc(/C=C2\C(=O)NN(c3ccccc3)C2=O)o1 | 0.81 | 12
O=C1OC2C=CC(Br)=CC2=CC1C(=O)N1CCSC1c1ccccc1Cl (stereo not given) | 0.73* | 21
O=c1/c(=C\c2ccc(OCc3ccc([N+](=O)[O-])cc3)cc2)sc2nc3ccccc3n12 | 0.96 | 4
O=C(NCCOc1ccc(F)cc1)c1ccccc1-c1ccccc1 | 0.69* | 24
Cc1ccc(N2C(=O)CC(N3CCSCC3)C2=O)cc1 (stereo not given) | 0.91 | 27
COc1ccc(-c2nnc(Nc3ccc4c(c3)nc(C)n4C)c3ccccc23)cc1 | 0.93 | 5
C=CCc1ccccc1OCCOc1ccc(/C=C2/SC(=S)N(C)C2=O)cc1 | 0.99 | -2
COc1ccc(CN2CCN(Cc3ccccc3OC)CC2)c(OC)c1 | 1.1 | -8
COc1ccc(OC)c(N(CC(=O)NCCc2ccc(OC)c(OC)c2)S(=O)(=O)c2ccc(OC)c(OC)c2)c1 | 1 | 7
Cc1ccc(S(=O)(=O)N2CCC(=O)C(C)C2)cc1 (stereo not given) | 0.74* | 17
SMILES | Cy5 interf NS3h | HCV NS3h FP
CCOc1ccc(/C=C2/C(=O)NC(=O)N(c3ccc(OC)cc3)C2=O)c(OCC)c1 | 0.91 | 35
COc1ccc2nc(SCC(=O)Nc3ccccc3)[nH]c2c1 | 0.95 | 4
O=C1c2cccc3cccc(c23)C(=O)N1/N=C\c1cccc([N+](=O)[O-])c1 | 0.74* | -8
NC(=O)c1cc2nc(-c3cccs3)cc(C(F)(F)F)n2n1 | 0.66* | 11
O=C1/C(=C/c2ccc(Br)o2)SC(=S)N1c1ccccc1 | 0.64* | 17
CC(C)Cc1ccc(C(C)C(=O)NC(C)Cc2ccccc2)cc1 (stereo not given) | 1 | 0
CC(NC(=O)c1cc2nc(-c3ccco3)cc(C(F)(F)F)n2n1)C1CC2CCC1C2 (stereo not given) | 0.7* | 20
CC(=O)c1ccc(NC(=S)NC(=O)c2ccccc2)cc1 | 0.89 | 24
O=C(NC(=C(Cl)Cl)S(=O)(=O)c1ccc(Cl)cc1)c1ccccc1 | 0.79* | 2
Cc1ccc(S(=O)(=O)NC(C)(C)CN2CCN(CC(C)(C)NS(=O)(=O)c3ccc(C)cc3)CC2)cc1 | 0.97 | 10
CCOc1ccc(-n2nc3ccc(NC(=O)c4ccc(Cl)cc4)cc3n2)cc1 | 0.64* | 15
Cc1ccc(/C=C2/SC(=S)NC2=O)s1 | 0.79* | 13
C=CCc1ccccc1OCCOc1cccc(/C=C2/SC(=S)N(C)C2=O)c1 | 1.2* | 16
O=C1NC(=S)N(c2ccc(Br)cc2)C(=O)/C1=C/c1ccc(O)c(Cl)c1 | 0.94 | 27
O=C(COc1cccc2ccccc12)NCC1CCCO1 (stereo not given) | 0.77* | 10
C=CCN1C(=O)NC(=O)/C(=C\c2ccc(OCc3ccccc3Cl)c(OC)c2)C1=O | 1.2* | 9
C=CCN1C(=O)/C(=C\c2ccc(Br)c([N+](=O)[O-])c2)SC1=S | 0.65* | 18
O=C(Nc1cccc(-c2nc3cc(Cl)ccc3o2)c1)c1ccc2c(c1)OCCO2 | 0.71* | 11

Screens: PubChem BioAssay, Milwaukee Institute for Drug Discovery
